From PubChem BioAssay AID463095 (Sanford-Burnham Center for Chemical Genomics, 2010) come the findings set out here.

Some of the results follow. Activity calls are given as the source filed them.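 Rule for the calls: active = proliferation increase above 40% at any of the four tested concentrations; inactive = the rest.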

This test is described as follows: inducers of beta-cell proliferation in MIN6, confirmation, MIN6 cells, mouse (AID 463095). As to conditions: ATPlite luminescence, 48 h, cells kept in 0.2% serum, scaled between 0.2% and 10% serum; series mostly up to 50 µM. In general terms: ATP-based viability assays read luminescence as a measure of living cells.
With `CCCNC(=O)CCn1nc(-c2ccccc2)c2ccccc2c1=O`, the compound was called inactive.

As to `COc1ccccc1OCc1ccc(C(=O)N2CCN(C)CC2)o1`, the compound was classed as inactive.

For `C/C(=N\NC(=O)c1ccccc1C)c1ccc(N2CCOCC2)cc1`, the call was inactive.

In the case of `O=C(CSc1nc2ccccc2[nH]1)N/N=C/C=C\c1ccccc1[N+](=O)[O-]`, the result was inactive.

As to `CC1(C)C2CC=C(/C=N/NC(=O)C3CC3)C1C2` (stereo unspecified), the compound was called inactive.

For `COc1ccc(CCC(=O)c2ccc(OC)cc2)cc1`, the compound was classed as inactive.

`O=C1c2ccccc2S(=O)(=O)c2cc(N3CCN(c4ccccn4)CC3)ccc21`: the compound was called inactive.

On to `COC(=O)Nc1sc2nc(C)cc(C)c2c1-n1cccc1`, for which the call was inactive.

As for `Cc1nn(C(C)C(=O)NCCC2=CCCCC2)c(=O)c2nn(-c3ccccc3)c(C)c12` (stereo unspecified), the result was inactive.

As for `OC1CN=C2Sc3ccccc3N2C1` (stereo unspecified), the call was inactive.

In the case of `CN(Cc1ccc(F)cc1Cl)S(=O)(=O)c1cccs1`, the compound was called inactive.

On to `CCOc1ccccc1NC(=O)Nc1cc(OC)ccc1OC`, for which the call was inactive.

As to `Cc1cc(NC(=O)CSc2nc3ccccc3n2CC(C)C)no1`, the result was inactive.

As for `O=S(=O)(NCCOc1cccc2cccnc12)c1ccc(F)cc1`, the outcome was inactive.

`CCOC(=O)Nc1sc(C(=O)N(C)C)c(C)c1C(=O)OCC`: the compound was classed as inactive.

Turning to `N#Cc1cccc(CN2CCC(=O)N([C@H](CO)c3ccccc3)CC2)c1`, the outcome was inactive.

For `S=C(Nc1cccc(Cl)c1)Nc1ccc2cn[nH]c2c1`, the result was inactive.

`Fc1ccc(CNCc2ccc(Br)cc2)cc1`: the result was inactive.

In the case of `COc1cccc(CNC(=O)C2CCCN(c3ncnc4c3nc3n4CCCCC3)C2)c1` (stereo unspecified), the compound was called inactive.

For the compound `COCCNc1nc(-c2ccccc2)nc2c1oc1ccccc12`, the result was inactive.

Turning to `COc1cc2c(cc1OC)C(C(=O)NCc1ccco1)C1c3ccccc3CCN1C2=O` (stereo unspecified), the outcome was inactive.
